Sampled rows, rich in hits. Any-hit rate of the full collection: about 19%.
DT40 TDP1 CPT: DT40-hTDP1 cell growth loss with CPT; AID 686979; chicken DT40 Tdp1-/-;hTDP1 cells + 20 nM CPT, ATP luminescence, 48 h; Potency, µM (doses to about 46.2 µM), without a hit: at the highest dose activity change, negative = growth inhibition, actives largely listed as inhibitors; hit rate 12% among 420,000; note: nearly all actives have a fitted effect of over 55% in size
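Cell growth measured by CellTiter-Glo luminescence after a minimum 48 h, 37 C compound exposure with 20 nM CPT in Tdp1-knockout DT40 cells stably expressing hTDP1, seeded 400/well; qHTS titration format.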
KB-V1 cytotox: kills drug-selected multidrug resistant KB-V1 cells | KB-V1 MDR cells viability, CellTiter-Glo, 72 h | Potency, µM (titrated, usually from 46.1 µM), usual class: cytotoxic | hit rate 3.4% among 400,000; note: nearly all actives have a fitted effect of over 60% in size
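KB-V1, DMEM (no phenol red) + 10% FBS; cpd pin-transferred, titration series; 72 h, 37 degrees C; CellTiter-Glo, luminescence. Data normalized, curve-fit.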
TDP1 cell noCPT: qHTS for Inhibitors of human tyrosyl-DNA phosphodiesterase 1 (TDP1): qHTS in cells in absence of CPT | DT40 Tdp1-/- hTDP1 cells, no CPT, ATP luminescence, 48 h | Potency, µM (doses to about 46.2 µM), inactives show at the highest dose activity change, negative = growth inhibition, most hits filed as inhibitors | hit rate 15% among 420,000; note: nearly all actives have a fitted effect of over 55% in size
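Camptothecin absent (DMSO only). Human TDP1-complemented DT40 knockout cells, 400 cells/well, 37 °C for minimum 48 hr; ATP measured via CellTiter-Glo, 30 min dark incubation, luminescence.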
HT1080 IDH1KD tx: kills HT-1080 cells with IDH1 knockdown. HT-1080 IDH1 knockdown viability, ATP luminescence, 48 h. Potency, µM (series often up to 46.1 µM), without a hit: top-dose activity, negative = toxicity, usual class: cytotoxic. hit rate 2% among 360,000;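 note: 0% = DMSO wells and -100% = cell-free medium wells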
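HT-1080-IDH1KD cells (IDH1 knocked down), 750/well in RPMI with 5% FBS, treated with compound 48 h at 37 degrees C. Viability by CellTiter-Glo luminescence, normalised to DMSO and no-cell wells; concentration-response curves classed.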
HT1080NT lethal: kills 2HG-producing HT-1080-NT fibrosarcoma cells. HT-1080-NT fibrosarcoma viability, CellTiter-Glo ATP luminescence, 48 h. AID 686970. hit rate 1.6% among 360,000. Potency, µM (series often up to 46.1 µM), inactives show at the highest dose activity, negative = less viability, actives largely listed as cytotoxic;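 note: NT is the 2HG producing partner of a matched IDH1 knockdown line; 0% = DMSO-treated cells and -100% = media-only wells without cells; nearly all actives have a fitted effect of over 55% in size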
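Viability by CellTiter-Glo luminescence after 48 h compound exposure at 37C of HT-1080-NT cells (750/well, RPMI, 5% FBS). % activity scaled between DMSO wells and medium-only wells, then curve-fitted and categorized by curve class.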
KB-3-1 tox: KB-3-1 parental cell cytotoxicity; KB-3-1 viability, CellTiter-Glo ATP luminescence, 72 h; Potency, µM (highest dose often 46.1 µM), hits mostly cytotoxic; hit rate 1.4% among 400,000; AID 1347075; note: nearly all actives have a fitted effect of over 60% in size
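Screening of KB-3-1 cells (DMEM, 10% FBS, phenol-red free) ran from lowest to highest compound concentration; after 72 h at 37 °C viability was read luminescently and curves fitted.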
An asterisk follows results filed as active; i = inactive; u = inconclusive; x = not tested or not shown; [ ] = remark or other dose. Calls come from the whole dose curve; as a rule, active = well fitted curve in the direction sought with a large enough effect; inconclusive = small, poorly fitted or top-dose-only effect, or another doubt; inactive = no such curve, though single readings can be large; an effect the other way counts as inactive or inconclusive. Unless noted, % is set by controls: 0 for no effect and ±100 for the full control effect; potency is the fitted concentration of half-maximal effect.

SMILES	DT40 TDP1 CPT	KB-V1 cytotox	TDP1 cell noCPT	HT1080 IDH1KD tx	HT1080NT lethal	KB-3-1 tox
COC(=O)c1ccc(CNC(=O)c2nc(Cn3nc(C)c(Br)c3C)no2)cc1	x	u	x	x	x	i
CCCC[C@@H]1C[C@H]1[C@@H](NC(=O)c1cccs1)c1ccc(C(F)(F)F)cc1	u	i	21µM*	-3%	0%	i
OCCNCC(O)Cn1c2ccccc2c2ccccc21 (stereo not drawn)	-13%	i	6%	0%	-1%	i
COC(=O)[C@@H]1CCCN1S(=O)(=O)Cc1ccccc1	-30%	i	-6%	x	x	i
Cc1cc(N2CCC(C(=O)Nc3ccccc3Cl)CC2)n2nc(C)c(-c3ccc(Cl)cc3)c2n1	7%	u	-60%	x	x	i
CCCCCC1CCC(c2n[nH]c(=S)n2C)CC1 (stereo not drawn)	7.3µM*	i	2.9µM*	-24%	-19%	u
CCOC(=O)c1ccc(NC(=S)N(CCCN2CCCC(C)C2)Cc2ccco2)cc1 (stereo not drawn)	-29%	i	u	u	u	i
N#CC(C#N)=C1C(=O)N(CCN2CCCCC2)c2ccccc21	16µM*	i	18µM*	-4%	1%	i
CCCCCCNc1ccc(/C=C/c2ccnc3ccccc23)cc1	16µM*	u	13µM*	x	x	i
CS(=O)(=O)N1CCN(c2ccc([N+](=O)[O-])c3cccnc23)CC1	-5%	i	3%	-4%	2%	i
COc1ccc(-n2cc(-c3ccc(C)cc3)[n+]3c2SCC3)cc1	1.5µM*	i	1.3µM*	2.3µM*	2.9µM*	u
Cc1c(C)n(Cc2ccccc2)c2ncnc(Cl)c12	15µM*	i	3.7µM*	-18%	-23%	i
CCOC(=O)N1CCN(C(=O)c2ccc(N(Cc3ccc(C)cc3)S(C)(=O)=O)cc2)CC1	-16%	18µM*	-26%	1%	3%	i
COc1ccc(-n2ncc(C(=O)N3CCN(Cc4ccccc4)CC3)c2C2CCN(C(=O)OC(C)(C)C)CC2)cc1	13µM*	i	21µM*	x	x	i
CCCOc1ccc2oc(=O)c3c(c2c1)CCCN3C(=O)CN1CCc2ccccc2C1	u	u	23µM*	-1%[9.24 µM]	u	u
CN(C(=O)c1cc2c(s1)-c1ccccc1S(=O)(=O)C2)c1ccccc1F	-23%	i	u	0%	-3%	i
O=[N+]([O-])c1ccc(N2CCN(C(=S)Nc3ccc(F)cc3)CC2)cc1	5.2µM*	u	5.8µM*	-22%	-9%	i
COc1ccc(C(=O)c2ccc([N+](=O)[O-])cc2)c(OC)c1OC	2%	i	-4%	6%	-1%	i
Cc1ccc(CNc2ncnc3sc(C(=O)N4CCC[C@H]4C(N)=O)c(C)c23)o1	0%[9.04 µM]	x	-29%	x	x	x
CCOC(=O)[C@H]1[C@H]2COc3ccc(Cl)cc3[C@@H]2N2C(=O)CN(Cc3ccc(C)cc3)C(=O)[C@@]12C	18µM*	i	16µM*	-11%	-15%	u
COc1ccc(-n2ncc(C(=O)N3CCN(C4CCCCC4)CC3)c2C2CCN(C(=O)OC(C)(C)C)CC2)cc1	u	i	21µM*	x	x	i
CCN(C(=O)CSc1nc2n[nH]c(C)c2c(=N)n1-c1cccc(OC)c1)c1cccc(C)c1	23µM*	u	u	x	x	u
COc1ccccc1NC(=O)Cn1ccn(-c2cccc3ccccc23)c(=O)c1=O	u	i	u	-26%	-20%	u
CC(=O)c1ccccc1NC(=O)COC(=O)Cc1cccc(C(F)(F)F)c1	-2%	i	-6%	14%	14%	i
CCN(Cc1ccccc1)Cc1c(O)ccc2oc(C)c(C(=O)Nc3ccc(C)cc3C)c12	7.3µM*	x	7.3µM*	x	x	x
SMILES	DT40 TDP1 CPT	KB-V1 cytotox	TDP1 cell noCPT	HT1080 IDH1KD tx	HT1080NT lethal	KB-3-1 tox
CCCC(Oc1ccc(Br)cc1)c1nc2c3cc(OC)c(OC)cc3nc(=S)n2[nH]1 (stereo not drawn)	u	u	u	-16%	3%	u
COc1cc(N)ccc1Nc1c2ccccc2nc2ccccc12	0.82µM*	i	1.5µM*	23µM*	u	i
Cc1ccccc1-c1nc(P(=O)(c2ccccc2)c2ccccc2)c(N2CCOCC2)o1	u	i	u	-5%	-6%	i
Cc1ccc(CNC(=O)CSc2nc3c(sc4ccccc43)c(=O)n2CCCN2CCCC2)cc1	23µM*	i	u	u	u	i
CN(C)CCNc1nc2sc3c(c2c(=O)n1CCc1ccccc1)CCCCC3	21µM*	21µM*	10µM*	u	-24%	i
Nc1ncnc2nn(C3OC(CO)C(O)C3O)nc12 (stereo not drawn)	4.1µM*	u	1.8µM*	13µM*	u	i
COc1ccc(NC(=O)c2cccc(N3C(=O)C4C5C=CC(C6CC56)C4C3=O)c2)cc1 (stereo not drawn)	u	u	21µM*	0%	-14%	i
COc1ccc(OC)c(S(=O)(=O)N2CCN(CC(O)COc3ccccc3)CC2)c1 (stereo not drawn)	-1%	u	-28%	-10%	-4%	i
Cc1ccc(Cl)cc1N1CCN(C(=O)c2ccc(C)c(-n3c(C)nc4cccnc43)c2)CC1	7.3µM*	i	5.2µM*	x	x	i
Cc1ccc2nc(NC(=O)CSc3nccn3Cc3ccc(F)cc3)sc2c1	16µM*	u	18µM*	x	x	i
CCOC(=O)c1c(CN2CCN(C)CC2)oc2ccc(OC)cc12	-1%	i	-5%	1%	7%	i
CC(O)(c1ccccc1)c1nc(-c2cccc(F)c2)cs1 (stereo not drawn)	21µM*	i	-22%	0%	u	i
C[C@@]12C(=O)Nc3ccccc3C(=O)N1[C@H]1c3cc(Br)ccc3OC[C@@H]1[C@@H]2c1ccccc1	u	i	u	5.8µM*	u	u
CN(Cc1ccco1)c1nc(-c2ccoc2)nc2ccccc12	u	x	-25%	x	x	x
